Compounds without any hit were thinned out: in the full panel of roughly 79,000, 15% have a hit. A number with no mark means an inactive call. Cut-off read from the data, not from the text of the source: active = growth inhibition above about 70%; inactive = the rest. Where a SMILES comes first, the peptide text is derived from it. Bridges are numbered along the chain shown (N, C = ends). Roman numbers before positions name the chains, in order. The star is where a group is joined. Cbz = O=C(OCc1ccccc1)*

The experiment is described as follows: NCI Yeast Anticancer Drug Screen. Data for the rad50 strain (AID 155).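 Note: 0% = growth of vehicle-only cultures of the same strain.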 To be noted: S. cerevisiae rad50 strain growth inhibition; at 50.0 µM; hits give high values. In outline:
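Readout: growth inhibition relative to vehicle-treated cultures. Compound exposure was carried out in a genetically defined yeast strain deficient in DNA damage repair.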
For the compound `C/C(=N\Nc1cc(C)nc2cc3c(cc12)OCO3)c1cn(C)n(-c2ccccc2)c1=O`, the growth inhibition is 19.9%.
Take `[Cu+2].[Cu+2].c1ccc2c(c1)-c1nc-2nc2[n-]c(nc3nc(nc4[n-]c(n1)c1ccccc41)-c1ccccc1-3)c1cc3c4nc5nc(nc6[n-]c(nc7nc(nc([n-]4)c3cc21)-c1ccccc1-7)c1ccccc61)-c1ccccc1-5`: the growth inhibition was -1.75%.
Turning to `O=C(CC(c1ccccc1)C(Br)[N+](=O)[O-])c1ccccc1` (stereo not drawn), the growth inhibition is 27.6%.
The same measure for `Cc1c(-c2ccccc2)c(=O)oc2cc(O)ccc12`: -12.4%; for `COC(=O)NC1CC/C=C\CCC1I` (stereo not drawn): 12.8%; for `CC(C)C(NC(=O)C(CSSCC(NC(=O)OCc1ccccc1)C(=O)NC(C(=O)O)C(C)C)NC(=O)OCc1ccccc1)C(=O)O` (stereo not drawn) (I: Cbz-Cys-Val-OH / II: Cbz-Cys-Val-OH; disulfide I:1-II:1; configuration not given here): 1.4%.
In the case of `O=C(O)c1n[nH]c2ccccc12`, the growth inhibition was 8.5%.
On to `OCC1OC(O)CC1O` (stereo not drawn), for which the growth inhibition is -15.2%.
For the compound `CC1(C(=O)O)CCCC1C(CCC(=O)O)C(=O)O` (stereo not drawn), the growth inhibition was -13.8%.
On to `Cc1cc(Cl)c2ccc(Cl)c(C)c2n1`, for which the growth inhibition is 6.65%.
Consider `C/C(=N\NC(=O)c1ccncc1)c1ccccc1Cl`, for which the growth inhibition was -23.3%.
The figure for `O=C(O)[C@H](c1ccccc1)[C@@H](C(=O)O)c1ccccc1` is -8.25%; for `CC(=O)Nc1cc(F)c(N=Nc2ccc([N+](=O)[O-])cc2)c(F)c1` it is -9.5%.

For the origin of these results see PubChem BioAssay (NCI).
